High-throughput results as filed in PubChem BioAssay.
HT1080-NT tox: kills 2HG-producing HT-1080-NT fibrosarcoma cells. HT-1080-NT fibrosarcoma viability, CellTiter-Glo ATP luminescence, 48 h. Potency, µM (doses to about 46.1 µM), actives largely listed as cytotoxic. 360,000 compounds, 1.6% hits. AID 686970;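 also: NT is the 2HG producing partner of a matched IDH1 knockdown line; nearly all actives have a fitted effect of over 55% in size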
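Read-out is CellTiter-Glo luminescence after 10 minutes at room temperature, following 48 hours' compound treatment of HT-1080-NT cells (750 cells/well, RPMI, 5% FBS, 37 degrees C).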
HT1080 IDH1KD tx: kills HT-1080 cells with IDH1 knockdown; 360,000 compounds, 2% hits; HT-1080 IDH1 knockdown viability, ATP luminescence, 48 h; AID 686971; Potency, µM (series often up to 46.1 µM), usual class: cytotoxic
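After a 2 h attachment period, IDH1KD HT-1080 cells took pin-transferred compound for 48 h at 37 °C; ATP-based luminescence after 10 min room-temperature reagent incubation reported viability.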
KB-3-1 tox: kills parental KB-3-1 adenocarcinoma cells | KB-3-1 viability, CellTiter-Glo ATP luminescence, 72 h | Potency, µM (series often up to 46.1 µM), actives largely listed as cytotoxic | 400,000 compounds, 1.4% hits | AID 1347075; also: nearly all actives have a fitted effect of over 60% in size
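72 h, 37 °C compound treatment of KB-3-1 parental cells; CellTiter-Glo added, 10 min, luminescence read. Data corrected against DMSO-only plates and normalized before curve fitting.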
IL1B secr inh: blocks inflammasome-driven IL-1 beta release | THP-1 LPS/ATP IL-1B secretion, AlphaLISA, 16 h; active compounds read low | activity change, % at 57.5 µM | 360,000 compounds, 4.7% hits; in the data active = activity change below about -50%; inconclusive = mostly about -30% to -49%
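Secreted IL-1B measured by AlphaLISA bead assay after 16 h compound exposure of THP-1 cells; compounds (final up to 57.5 uM) added 1 h before LPS (250 ng/mL) and ATP (1.25 mM) stimulation; lower signal means less secretion.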
KB-V1 MDR tox: KB-V1 MDR subline cytotoxicity | 400,000 compounds, 3.4% hits | Potency, µM (series often up to 46.1 µM), hits mostly cytotoxic | KB-V1 MDR cells viability, CellTiter-Glo, 72 h; also: nearly all actives have a fitted effect of over 60% in size
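Potencies derive from concentration-effect curves fitted to normalized luminescence (CellTiter-Glo) of KB-V1 cells treated for 72 h at 37 degrees C in phenol-red-free DMEM containing 10% FBS.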
Numbers stand for hits; n = inactive; u = inconclusive; x = not tested or not shown; ! = not active in a repeat. Rows were chosen to be rich in hits. Some 8.8% of all compounds tested hit in one or more screens of this group. Unless noted, calls follow the shape of the dose curve; as a rule, active = well fitted curve in the direction sought with a large enough effect; inconclusive = small, poorly fitted or top-dose-only effect, or another doubt; inactive = no such curve, though single readings can be large; an effect the other way counts as inactive or inconclusive.

SMILES | HT1080-NT tox | HT1080 IDH1KD tx | KB-3-1 tox | IL1B secr inh | KB-V1 MDR tox
COc1ccc(Cn2c(O)c(/C=N/NC(=O)c3cccnc3)c3ccccc3c2=O)cc1 | u | 21µM | n | n | n
O=C(C1CCCN(S(=O)(=O)c2ccccc2[N+](=O)[O-])C1)N1CCCC1 (configuration not stated) | n | n | n | n | 12µM
CCOC(=O)Cn1nc(C)n(-c2ccccc2)c1=O | n | n | n | n | n
COc1ccccc1CNC(=O)Cn1c(=O)oc2cc(S(=O)(=O)N3CCC(C)CC3)ccc21 | x | x | 18.4µM | x | n
CC(=O)c1ccc(-c2ccc([C@H]3[C@H]4C=CC[C@@H](C)[C@@H]4C(=O)N3Cc3ccccc3)c(F)c2)cc1 | u | u | u | n | 20.6µM
Cc1ccc2ccccc2n1 | x | x | n | x | n
COc1ccccc1N1CCN(C(=O)c2cc(-c3ccc4c(c3)OCO4)on2)CC1 | n | n | n | n | 16µM
CCOC(=O)c1c(C)[nH]c(C(=O)OCC(=O)Nc2ccccc2)c1C | n | n | n | n | n
COc1ccc(COCC(O)CN(Cc2ccco2)Cc2ccccc2O)cc1 (configuration not stated) | n | n | n | n | 21µM
Cc1ccc(C(=O)OCC(=O)NC(=O)NCc2ccccc2)cc1C | n | n | n | n | n
O=S(=O)(O)Sc1ccccc1 | n | u | n | -98.6 | n
Nc1c(Cl)cc2c(c1Oc1ccccc1)C(=O)c1ccccc1C2=O | n | n | n | -70.8 | u
O=C(Nc1ccc(Cl)cc1)N1CCCN(Cc2ccccc2F)C1 | u | 13µM | n | u | n
O=C(CSc1nnc(-c2ccco2)n1Cc1ccco1)Nc1ccccc1 | n | n | n | n | n
Cc1ccc(C(=O)N2CC3(C(C)C)CN(C(=O)c4ccc(C)cc4)CC(C(C)C)(C2)C3=O)cc1 | n | n | n | n | n
O=C(COC(=O)c1ccccc1OCCOc1ccccc1)Nc1ccc(Br)cc1 | x | x | u | x | n
CCc1ccc(NC(=O)Cc2c(C(=O)O)c(C)cn2C)cc1 | x | x | n | x | n
COCCN(CC(=O)Nc1cccc(C)c1C)C(=O)C1(c2ccc(Cl)cc2)CCC1 | n | n | n | -53 | n
O=C(N/N=C/c1sc(N2CCOCC2)nc1-c1ccccc1)c1ccccc1Cl | n | n | n | -57 | n
CN(Cc1c(F)cccc1Cl)c1ccc(S(=O)(=O)N2CCOCC2)cn1 | n | n | u | n | 18µM
CCN(CC)CCN(Cc1cc2cc(C)c(C)cc2[nH]c1=O)C(=S)NCc1ccco1 | u | u | n | -141.9 | n
COc1ccc(CNC(=O)C(CC(C)C)NS(=O)(=O)c2ccc3c(c2)oc(=O)n3C)cc1 (configuration not stated) | x | x | u | x | n
Cc1cccc(OCC(=O)Nc2c3c(nn2C(C)(C)C)CS(=O)(=O)C3)c1 | n | n | n | n | n
COC(=O)c1ccccc1NC(=O)C1CC(=O)N(c2ccc(F)cc2)C1 (configuration not stated) | n | n | n | n | n
CN(C)CC(C)(C)CNS(=O)(=O)c1ccc(Cl)c(Cl)c1 | n | 16µM! | n | -54! | n
SMILES | HT1080-NT tox | HT1080 IDH1KD tx | KB-3-1 tox | IL1B secr inh | KB-V1 MDR tox
CC12CN3CC(C)(CN(C1)C3c1ccc3c(c1)OCO3)C2=O (configuration not stated) | n | n | n | n | n
Cc1ccccc1OC(C)C(=O)NCCCN1CCOCC1 (configuration not stated) | n | n | n | n | n
COc1cccc(C2=CC(c3cccs3)n3nnnc3N2)c1 (configuration not stated) | 8.2µM | 8.2µM | 5.2µM | n | u
Cc1ccc(Cl)cc1N1C(=O)CC(Sc2ncccn2)C1=O (configuration not stated) | n | n | n | n | n
COc1ccc(-c2cc(C(=O)N3CCCc4ccccc43)no2)cc1 | n | u | n | n | 15µM
Cc1cccc(Nc2nnc(-n3nc(C)cc3C)c3ccccc23)c1 | x | x | n | x | n
COc1ccccc1NC(=O)Nc1nc(C(N)CC(C)C)cs1 (configuration not stated) | n | n | n | -57.1 | n
CCOC=C1SC(=S)N(c2ccccc2OC)C1=O | n | n | n | n | n
CCOC(=O)c1[nH]c(C)c(C(=O)N(C)Cc2ccccc2)c1C | n | n | n | n | 16.4µM
CCN1CCc2c(sc(NC(=O)c3ccc(S(=O)(=O)N4CCCC4)cc3)c2C(=O)NC)C1 | u | u | u | -97 | u
CC(=Nc1ccccc1)c1sc2ccccc2c1O | n | n | n | n | 21µM
O=C(Cc1ccc(Br)cc1)OCC(=O)N1CCOCC1 | n | n | n | n | n
CCN(CC)C(=O)CSc1ncnc2sccc12 | n | n | n | n | n
CN1CCN(S(=O)(=O)c2ccc(N(C)Cc3c(F)cccc3Cl)nc2)CC1 | n | n | n | n | n
Cc1ccc(CNc2ccccc2C(=O)O)s1 | n | n | n | n | u
O=C(C1CCCN(S(=O)(=O)c2cccc3nonc23)C1)N1CCN(c2cccc(Cl)c2)CC1 (configuration not stated) | n | n | n | -52.5 | u
COc1ccc(OC)c(-c2nnc3n2N=C(c2ccc(OC(F)F)c(OCC4CC4)c2)CS3)c1 | x | x | 5.8µM | x | u
Cc1csc(NC(=O)CCn2c(=O)sc3ccccc32)n1 | n | n | n | n | 23.1µM
O=C(c1cc([N+](=O)[O-])ccc1Cl)N1CCN(Cc2ccccc2)CC1 | n | n | n | -53 | n
O=C(/C=C/Sc1ccccc1)c1ccccc1 | 2.8µM | 5.6µM | n | -104 | n
O=C(c1cccc(S(=O)(=O)N2CCCC2)c1)N1CCCC(C(F)(F)F)C1 (configuration not stated) | n | n | n | n | n
O=C(N/N=C/c1cc(Cl)ccc1O)C(=O)Nc1ccccc1OC(F)(F)C(F)F | u | u | u | n | u
O=c1oc2cc(Oc3c([N+](=O)[O-])cc(C(F)(F)F)cc3[N+](=O)[O-])ccc2c2c1CCCC2 | u | n | u | -82 | u
CCn1c(C)nc2cc(S(=O)(=O)N3CCCCC3)ccc21 | n | n | n | n | n
